# High-throughput results: PubChem, National Center for Advancing Translational Sciences (NCATS)
# CHX counter = counter-screen for Shiga toxin inhibitors: cycloheximide protein synthesis inhibition; cell reporter, cycloheximide protein synthesis inhibition counterscreen; max response, %; 12% of 300,000 active; in the data active means max response mostly above about 13%, no sharp cut-off; inactive means mostly below about 14%; further: read at 38.3 µM for the half of the compounds with a filed dose; 0% is about no effect
# Giardia FBPA inh = inhibitors of Giardia lamblia fructose-1,6-bisphosphate aldolase | A8B2U2 | purified Giardia FBPA | Potency, µM (highest dose often 59.6 µM), for the others: top-dose activity, negative = inhibition, hits mostly inhibitors | 0.71% of 290,000 active | AID 2451; further: potency means the concentration at half of the fitted maximal effect; on the % scale 0 is the no-effect control and ±100 the full control effect; nearly all actives have a fitted effect of over 55% in size
# Target sequence (A8B2U2 whole entry, looked up): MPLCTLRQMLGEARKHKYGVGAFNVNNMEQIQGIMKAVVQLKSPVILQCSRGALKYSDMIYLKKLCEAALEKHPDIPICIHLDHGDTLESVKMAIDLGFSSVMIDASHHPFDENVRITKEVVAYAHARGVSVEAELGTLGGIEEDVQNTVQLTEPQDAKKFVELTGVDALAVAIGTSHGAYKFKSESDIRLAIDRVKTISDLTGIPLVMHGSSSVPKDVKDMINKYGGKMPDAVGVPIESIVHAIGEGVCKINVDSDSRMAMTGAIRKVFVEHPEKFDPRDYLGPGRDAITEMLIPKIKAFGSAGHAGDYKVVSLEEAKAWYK
#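 Giardia FBPA (40 nM reagent) was preincubated 10 min at RT with compound (up to 57.5 uM final), then substrate plus GAPDH/TPI/NAD/arsenate coupling system with diaphorase/resazurin was added; resorufin fluorescence (525/598 nm) was read after 20 min.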
# NS1 function inh = influenza NS1 inhibition. Potency, µM (doses to about 46.1 µM), without a hit: at the top dose activity, positive = more growth. 0.4% of 270,000 active. AID 2326; calls by dose curve; further: potency means the concentration at half of the fitted maximal effect; actives are rising curves; nearly all actives have a fitted effect of over 50% in size
#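 Growth recovery, yeast-based: influenza A NS1 expressed in S. cerevisiae causes slow growth, and suppressors are detected by OD600. The parent strain without NS1 is used as positive control.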
# LmPK inhibitor = inhibitors of Leishmania mexicana pyruvate kinase; Q27686; purified LmPK, Kinase-Glo ATP luminescence, 1 h; Potency, µM (series often up to 57.5 µM), without a hit: at the highest dose activity change, negative = inhibition, actives largely listed as inhibitors; 0.37% of 290,000 active; AID 1721; further: potency means the concentration at half of the fitted maximal effect; on the % scale 0 is the no-effect control and ±100 the full control effect
#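 ATP generated from ADP (0.1 mM) and PEP (0.5 mM) by 0.1 nM LmPK over 1 h at room temperature (pH 7.2 imidazole buffer) was detected by coupled luciferase luminescence. Values were normalized to uninhibited and no-enzyme wells.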
# Shiga inhibitor = Shiga toxin inhibition; Vero cells, Shiga toxin protein synthesis inhibition reporter; inhibition, % at 38.7 µM; 9.2% of 290,000 active; AID 2315; in the data active means inhibition mostly above about 28%, no sharp cut-off; inactive means mostly below about 43%; further: 0% is about no effect
# Numbers without * were called inactive; ? = inconclusive; / = no result given. The list is not random: actives were taken first. Their share in the collection is about 14%. Unless noted, the call rests on the fitted dose curve; in most records, active means well fitted curve in the direction sought with a large enough effect; inconclusive means small, poorly fitted or top-dose-only effect, or another doubt; inactive means no such curve, though single readings can be large; an effect the other way counts as inactive or inconclusive.
SMILES,CHX counter,Giardia FBPA inh,NS1 function inh,LmPK inhibitor,Shiga inhibitor
O=C(c1ccccc1)c1ccc(Oc2ncccn2)cc1,58*,6%,-35%,-6%,197
Cc1noc(C)c1-c1nc(NC2CCNCC2)c2ccccc2n1,/,-5%,/,/,/
CC(C)NC(=O)N1CCC2(CC1)CCN(S(=O)(=O)c1ccccc1)CC2,/,7%,/,/,/
O=C1CCCc2c1cc(-c1ccccc1)n2-c1ccccc1,2,6%,-2%,5%,-10
CCOC(=O)C1=C(O)c2ccccc2C(=O)/C1=C\c1ccc(CC)cc1,31*,7.9µM*,-40%,?,58*
COc1cccc(/C=N/NC(=O)c2ccc3nc[nH]c3c2)c1,6,-6%,4%,-3%,37
Cn1c(CCCNC(=O)c2ccccc2)nc2ccccc21,-1,1%,-4%,-2%,4
COc1ccc(-c2nc(CS(=O)(=O)CC(=O)NC3CCCCC3C)c(C)o2)cc1 (configuration not stated),-1,7%,9%,2%,-1
CC(C)(C)C(=O)Nc1ccc(C(=O)OC2CCCCC2)cc1,50*,-2%,-10%,5%,102*
CC(=O)/C(N=Nc1cccc(C(F)(F)F)c1)=C(\C)O,1,-1%,/,-1%,11
COc1cc(/C=C(\C#N)c2nc3ccccc3[nH]2)cc(Br)c1OCc1ccccc1,12*,-13%,-3%,3%,15
COc1ccc(OC)c(-c2csc(NC(=O)Cc3cc(OC)c(OC)c(OC)c3)n2)c1,-6,-5%,22%,3%,4
Cn1ccnc1SCC(=O)c1c[nH]c2ccccc12,44*,-17%,2%,?,78*
Cc1ccc(/C(N)=N/OC(=O)CCC2CCCC2)cc1,-3,0%,3%,-5%,3
CCOc1ccc(-n2c(-c3ccccc3)c[nH]c2=S)cc1,5,18%,7%,?,20
CC1=CC(C)(C)Nc2ccc(OC(=O)c3ccco3)cc21,17*,-25%,-57%,-6%,38
CCCCOc1ccc(CCN)cc1Cl,34*,0%,5%,-7%,20
Fc1ccc(OCCCCN2CCOCC2)cc1,-3,-3%,/,6%,-3
CC(=O)NC(=S)Nc1cccc([N+](=O)[O-])c1,-3,0%,7%,2%,-7
FC(F)(F)c1cnc(-c2cnc(-c3cccnc3)nc2)c(Cl)c1,48*,-1%,/,-5%,116*
Cc1cc(C)c(S(=O)(=O)N/N=C/c2ccc3c(c2)OCO3)c(C)c1,14*,-15%,-60%,2%,22
CCCCn1nnc(NC(=O)c2ccco2)n1,26*,7%,-2%,-1%,13*
Cc1ccc(C(=O)Nc2cc(Cl)ccc2OC(=O)c2ccc(C)cc2)cc1,36*,-6%,-24%,3%,98*
CC(=O)c1sc2nc(C)c3c(c2c1N)CCCC3,21*,-7%,-11%,-1%,55
Cc1ccc(C(=O)N2CCCC(N(C)Cc3ccccc3)C2)s1 (configuration not stated),-2,/,-9%,-11%,-5
SMILES,CHX counter,Giardia FBPA inh,NS1 function inh,LmPK inhibitor,Shiga inhibitor
COc1ccccc1N1CCN(C2CCCN(S(=O)(=O)c3ccccc3)C2)CC1 (configuration not stated),1,5%,4%,5%,-4
Cc1ccc2nc(SCC(=O)NCc3ccco3)[nH]c2c1,-3,0%,0%,0%,-3
CCOC(=O)c1c(C)[nH]c(C(=O)Cn2nnc(-c3ccccc3Cl)n2)c1C,8,0%,-7%,2%,26
CCCc1cc(C(=O)NCc2cccs2)no1,35*,0%,-90%,2%,61
CCOC(=O)C1CCN(C(=O)C2CCN(S(=O)(=O)c3cccc4nsnc34)CC2)CC1,-1,/,-4%,3%,17
COc1ccc(C2CCCN2C(=S)Nc2cccc(C)c2)cc1OC (configuration not stated),7,-2%,/,7%,-5
COc1ccccc1C(CNC(=O)c1cc(C)nc2ccccc12)N(C)C (configuration not stated),2,-4%,10%,5%,-4
Cc1cc(CNC(=O)C2CCC(=O)N(Cc3cccc(C(F)(F)F)c3)C2)no1 (configuration not stated),2,-2%,13%,0%,-1
Cc1nc(SCc2ccccc2)nc2c1CCC2,58*,1%,-22%,0%,85*
Cc1ccc2[nH]c(CNC(=O)c3ccccc3F)cc2c1,29*,-1%,?,7%,51
CC1CCCCC1NC(=O)/C(C#N)=C/c1ccc(F)c(F)c1 (configuration not stated),-2,-3%,-6%,3%,-6
Cc1ccccc1NC(=O)c1onc2c1CCCC2,49*,1%,-8%,13µM*,123*
Cc1ccccc1-c1nnc(SCc2ccc(F)cc2)o1,30*,-1%,-96%,-9%,45*
O=C1C(=O)c2ccccc2C(O)=C1Cc1ccccc1,/,/,-30%,/,/
COc1ccc2cc([C@H](C)C(=O)N(C)Cc3ccccc3N3CCCC3)ccc2c1,-1,-8%,-28%,3%,4
O=C(Nc1ccon1)Nc1ccccc1C(F)(F)F,14,0%,-8%,1%,19
CCOc1ccc(-c2nnc(N)s2)cc1,25*,-1%,-4%,-7%,142*
Cc1ccc(C(=O)/C=C\NCc2ccccc2)cc1,75*,3%,-39%,0%,86*
CCCc1cc(C(=O)NCc2ccccc2)no1,27*,0%,-5%,-3%,59*
Cc1ccccc1N1C(=O)CC(Sc2nnc(-c3ccccc3)o2)C1=O (configuration not stated),19*,3%,-64%,-1%,10
COc1ccccc1NC(=O)CN1CCN(CC(=O)Nc2ccc(OCc3ccccc3)cc2)CC1,20*,-8%,-103%,6%,18
CCCOc1cccc(-c2nnc(N)s2)c1,22*,13%,-134%,3%,44*
Cc1cccc(N=Nc2c(N)n[nH]c2N)c1,17*,5%,18%,6%,36
CCC#CCOCC(=O)Nc1ccccc1,/,3%,/,/,/
Cc1nc2ccc(NC(=O)c3ccco3)cc2s1,34*,-8%,-33%,-12%,104*
SMILES,CHX counter,Giardia FBPA inh,NS1 function inh,LmPK inhibitor,Shiga inhibitor
O=C(Nc1ccc(N=Nc2ccccc2)cc1)c1ccc(Cl)cc1Cl,0,7%,0%,3%,-11
CCCn1c(SCC(=O)NCc2ccco2)nc2c1c(=O)n(C)c(=O)n2C,-1,1%,5%,4%,-8
CC(=O)c1sc(NC(=O)c2ccccc2F)nc1C,28*,1%,-15%,14µM*,43*
COc1ccc(CN(C)C(=O)CNC(=O)CNC(=O)c2ccc(Cl)cc2Cl)cc1F,-2,1%,2%,0%,35
CCOC(=O)C1CCN(C(=O)c2cc3ccc(OC)cc3[nH]2)CC1,27*,2%,-8%,3%,48
CCOC(=O)C1(CC2CCCCO2)CCN(C(=O)Nc2ccccc2CC)CC1 (configuration not stated),1,5%,4%,12%,4
